The results in this text go back to the antibiotic and cytotoxicity screens of Wong et al. (2023).

Structures are written as SMILES. The campaign covered roughly 39,000 compounds. About 1,500 (3.8%) were called active. The full list was thinned out, with actives kept by preference.

For this assay, the system named is HSkMC (human skeletal muscle cells). The experiment in a line: cytotoxicity call (relative viability < 0.9). Conditions: 10 µM.
`C[C@@H]1CN([C@H](C)CO)C(=O)c2cccc(NC(=O)c3ccc(-c4nccs4)cc3)c2O[C@@H]1CN(C)C(=O)NC1CCCCC1`: the cytotoxicity call is “inactive”.
With `NCCCCCNC(=O)[C@H]1C[C@H]2C(=O)NCC(=O)N2[C@H]1c1cccc(OCCO)c1` the entry was “inactive”.
With `C[C@H]1CN([C@@H](C)CO)S(=O)(=O)c2ccc(C#Cc3ccc(F)cc3)cc2O[C@H]1CN(C)CC1CC1` the entry was “inactive”; with `COc1ccc(S(=O)(=O)N(C)C[C@@H]2OCCCC[C@H](C)Oc3ccc(NS(=O)(=O)c4cn(C)cn4)cc3C(=O)N([C@H](C)CO)C[C@@H]2C)cc1`, “inactive”.
Then `Nc1nc(Cl)nc2c1ncn2[C@H]1C[C@@H](O)[C@@H](CO)O1`, with “inactive”.
As to `C/C(=N\N)c1ccc2ccccc2c1`, the cytotoxicity call was “inactive”.
With `O=C(C[C@@H]1CC[C@@H]2[C@H](COC[C@H](O)CN2S(=O)(=O)c2cccc(F)c2)O1)NCCCN1CCOCC1` the entry was “inactive”.
Then `C[C@@H]1CN([C@H](C)CO)S(=O)(=O)c2ccc(C#Cc3ccc(F)cc3)cc2O[C@H]1CN(C)C(=O)CN(C)C`, with “inactive”.
Then `CS(=O)(=O)Nc1ccc2c(c1)[C@@H]1C[C@H](CC(=O)NCc3ccc(-c4ccccc4)cc3)O[C@@H](CO)[C@@H]1O2`, with “inactive”; and `C[C@@H]1CN([C@@H](C)CO)C(=O)c2cc(NC(=O)C3CCCCC3)ccc2O[C@@H]1CN(C)Cc1ccc(-c2ccccc2)cc1`, with “active”; and `C[C@@H]1CN([C@H](C)CO)C(=O)c2cc(C#CCN(C)C)cnc2O[C@H]1CN(C)Cc1ccc(C(=O)O)cc1`, with “inactive”.
As to `C[C@@H]1CCCCO[C@H](CN(C)C(=O)Nc2ccc(F)cc2)[C@@H](C)CN([C@H](C)CO)C(=O)c2cc(NC(=O)CCC(F)(F)F)ccc2O1`, the cytotoxicity call was “inactive”.
Regarding `C[C@@H]1CCCCO[C@H](CN(C)CC2CCCCC2)[C@H](C)CN([C@H](C)CO)C(=O)c2cc(NC(=O)Nc3cccc4ccccc34)ccc2O1`, the cytotoxicity call is “active”.
With `COc1ccc(NC(=O)N(C)C[C@@H]2OCCCC[C@@H](C)Oc3ccc(NC(=O)c4ccccc4)cc3C(=O)N([C@@H](C)CO)C[C@H]2C)cc1` the entry was “inactive”.
With `COc1cccc(NC(=O)N(C)C[C@H]2Oc3cc(C#Cc4ccncc4)ccc3S(=O)(=O)N([C@@H](C)CO)C[C@H]2C)c1` the entry was “inactive”; with `CC(C)c1c(O)ccc2c1CCC1C(C)(C)C(=O)CCC21C` (stereo not drawn), “inactive”; with `C[C@H]1CN([C@@H](C)CO)C(=O)c2cc(NC(=O)Cc3ccccc3)ccc2O[C@H]1CN(C)Cc1ccc(C(F)(F)F)cc1`, “inactive”.
With `Cc1cccnc1[C@H](c1ccc(F)cc1)N(C)C(=O)C1CCN(CCOc2ccc(Cl)cc2Cl)CC1` the entry was “active”.
As to `C[C@H](CO)N1C[C@H](C)[C@@H](CN(C)C(=O)Nc2cccc3ccccc23)OCCCC[C@H](C)Oc2ccc(NC(=O)NC3CCCCC3)cc2C1=O`, the cytotoxicity call was “active”.
Turning to `C[C@H](CO)N1C[C@H](C)[C@@H](CN(C)C(=O)NC2CCCCC2)Oc2c(NC(=O)C3CC3)cccc2C1=O`, the cytotoxicity call is “inactive”.
`C[C@H]1CCCCO[C@H](CN(C)Cc2ccncc2)[C@@H](C)CN([C@@H](C)CO)C(=O)c2cc(NC(=O)c3ccccc3)ccc2O1`: the cytotoxicity call was “inactive”.
In the case of `COCC(=O)Nc1ccc2c(c1)C(=O)N(C)C[C@H](OC)[C@@H](C)CN(Cc1ccccc1OC)[C@H](C)CO2`, the cytotoxicity call is “inactive”.
Consider `Cc1noc(C)c1NC(=O)Nc1cccc2c1O[C@@H](CN(C)C(=O)NC(C)C)[C@@H](C)CN([C@H](C)CO)C2=O`, for which the cytotoxicity call was “inactive”.
For `CC(C)NC(=O)Nc1ccc2c(c1)C(=O)N([C@H](C)CO)C[C@@H](C)[C@@H](CN(C)Cc1ccc(Oc3ccccc3)cc1)O2`, the cytotoxicity call was “inactive”.
With `COc1ccc(NC(=O)Nc2ccc3c(c2)[C@H]2C[C@H](CC(=O)N4CCN(C)CC4)O[C@@H](CO)[C@H]2O3)cc1` the entry was “inactive”.
Then `C[C@@H]1CN([C@@H](C)CO)C(=O)c2cccc(NC(=O)Nc3ccc(F)cc3)c2O[C@H]1CN(C)Cc1ccc(C(F)(F)F)cc1`, with “inactive”.
For `CC(=O)/C(C)=N/O`, the cytotoxicity call was “inactive”.
Then `COc1ccc2c3c([nH]c2c1)[C@H](CO)N(C[C@]13CCN(CC1)C(=O)Nc1ccc(cc1)F)C(=O)c1ccc(cc1)F`, with “inactive”; and `C[C@@H]1CN([C@@H](C)CO)C(=O)c2cc(NC(=O)c3ccncc3)ccc2O[C@H]1CN(C)Cc1ccc(-c2ccccc2)cc1`, with “inactive”; and `C[C@H]1CN([C@@H](C)CO)C(=O)Cc2cc(NS(=O)(=O)c3ccc(F)cc3)ccc2O[C@H]1CN(C)Cc1ccc(Cl)c(Cl)c1`, with “inactive”.
Then `C[C@H](CO)N1C[C@H](C)[C@@H](CN(C)Cc2ccc(Oc3ccccc3)cc2)Oc2c(NC(=O)Cc3ccccc3)cccc2C1=O`, with “inactive”; and `Cc1cc(C(=O)Nc2cccc3c2O[C@H](CN(C)S(=O)(=O)c2ccccc2)[C@H](C)CN([C@@H](C)CO)C3=O)n(C)n1`, with “inactive”.
Turning to `C[C@H](CO)N1C[C@H](C)[C@H](CN(C)Cc2ccc(Oc3ccccc3)cc2)Oc2ccc(NC(=O)Nc3ccc(C(F)(F)F)cc3)cc2CC1=O`, the cytotoxicity call was “active”.
Then `CC(/C=C/C(=O)NO)=C\c1ccccc1OCc1cn(-c2cccc(N(S(=O)(=O)c3ccc(C)cc3)S(=O)(=O)c3ccc(C)cc3)c2)nn1`, with “active”; and `C[C@@H]1CN([C@H](C)CO)C(=O)c2cc(NC(=O)Nc3ccccc3)ccc2O[C@@H](C)CCCCO[C@H]1CN(C)Cc1ccc(C(F)(F)F)cc1`, with “active”.
In the case of `Cc1cc(=O)oc2cc(O[C@H]3O[C@@H](CO)[C@@H](O)[C@@H](O)[C@@H]3O)ccc12`, the cytotoxicity call is “inactive”.
Then `COc1ccc(S(=O)(=O)Nc2ccc3c(c2)C(=O)N([C@H](C)CO)C[C@@H](C)[C@@H](CN(C)Cc2ccc(C(F)(F)F)cc2)OCCCC[C@@H](C)O3)cc1`, with “active”; and `C[C@H]1CCN=C(N)S1`, with “inactive”.
With `O=C(Nc1ccc(C(F)(F)F)cc1)Nc1ccc2c(c1)[C@@H]1C[C@@H](CC(=O)N3CCc4ccccc4C3)O[C@H](CO)[C@@H]1O2` the entry was “inactive”; with `COC(=O)C1=CO[C@@H](O[C@@H]2O[C@H](CO)[C@@H](O)[C@H](O)[C@H]2O)/C(=C\CO)[C@@H]1CC(=O)OCCc1ccc(O)cc1`, “inactive”.
Then `C[C@@H]1CN([C@@H](C)CO)C(=O)c2cc(NC(=O)Nc3ccc(C(F)(F)F)cc3)ccc2O[C@@H]1CN(C)S(=O)(=O)c1ccc(F)cc1`, with “inactive”; and `C[C@H]1CN([C@@H](C)CO)C(=O)c2cc(NC(=O)Nc3ccc(C(F)(F)F)cc3)ccc2O[C@H]1CN(C)Cc1ccc(C(F)(F)F)cc1`, with “active”; and `C[C@H]1CN([C@@H](C)CO)C(=O)c2cc(NC(=O)Nc3cccc4ccccc34)ccc2O[C@@H]1CN(C)C(=O)Nc1cccc2ccccc12`, with “inactive”.
Turning to `CC[C@H](C)C[C@H](C)CCCCCCCCC(=O)N[C@H]1C[C@@H](O)[C@@H](NCCN)NC(=O)[C@@H]2[C@@H](O)CCN2C(=O)[C@H]([C@H](O)CCN)NC(=O)[C@H]([C@H](O)[C@@H](O)c2ccc(O)cc2)NC(=O)[C@@H]2C[C@@H](O)CN2C(=O)[C@H]([C@@H](C)O)NC1=O`, the cytotoxicity call is “inactive”.
Take `CC(C)C#Cc1cnc2c(c1)C(=O)N([C@@H](C)CO)C[C@@H](C)[C@@H](CN(C)S(=O)(=O)c1cn(C)cn1)O2`: the cytotoxicity call is “inactive”.
As for `CC(C)NC(=O)Nc1cccc2c1O[C@@H](CN(C)S(=O)(=O)c1cccs1)[C@@H](C)CN([C@@H](C)CO)C2=O`, the cytotoxicity call is “inactive”.
Consider `C[C@H](CO)N1C[C@H](C)[C@H](CN(C)S(=O)(=O)c2ccc(C(F)(F)F)cc2)OCc2ccccc2-c2c(n(C)c3ccccc23)C1=O`, for which the cytotoxicity call is “inactive”.
Consider `Cc1noc(C)c1NC(=O)N(C)C[C@@H]1Oc2ccc(NC(=O)CCCN(C)C)cc2C(=O)N([C@@H](C)CO)C[C@H]1C`, for which the cytotoxicity call is “inactive”.
